Results reported in ChEMBL document CHEMBL4513216, “Probing the Open Global Health Chemical Diversity Library for Multistage-Active Starting Points for Next-Generation Antimalarials” (ACS Infect Dis, 2020).
Among all 69,000 compounds or so, about 8,600 (12%) showed an effect of 50% or more. This is one part of a sample in which strong results are shown more often than they occur.

Each compound was assayed on Plasmodium berghei (assay: Screen against P. berghei liver stage (PbLuc), transformed with Luciferase, at 10uM). Conditions: tested at 10 uM.
Format: functional, HepG2

Row | SMILES | INHIBITION [%]
1 | COc1ccc(COCC(=O)N2CCCC(n3cncn3)C2)cc1 (stereo unspecified) | -9.76
2 | COC[C@]1(O)CCN(C(=O)c2cccc(CN(C)C)c2)CC1(C)C | 54.7
3 | COc1cccc(C(=O)N2CCN(C(=O)CCCc3cn[nH]c3)CC2)c1 | 65.6
4 | CC(C)[C@H]1CN(Cc2nccn2C)C[C@@H]1NC(=O)COCC(N)=O | 44.9
5 | CC(C)c1nnsc1CN1CCc2[nH]nc(-c3ccc(Cl)cc3)c2C1 | 50.1
6 | N#Cc1ccc(N2CCCC3(CCN(c4cccnc4)CC3)C2)cc1 | 85.6
7 | CCCN1CCCN(C(=O)Nc2ccc3c(c2)OCO3)CC1 | -42.1
8 | CC(C)(C)C(=O)NCc1cnn2ccccc12 | 15.7
9 | O=C(NC1CC1)N1CCc2ccc(=O)n(CC3CC3)c2CC1 | -55.2
10 | CCC1=N[C@@]2(CC[C@@H]3CN(CC4CC4)C[C@@H]32)C(=O)N1CC1CC1 | 30.3
11 | CN(C)c1cccc(C2CCN(C3COCC3O)CC2)n1 (stereo unspecified) | 26.7
12 | Cc1cc(N2CC(c3n[nH]c4nccnc34)C2)ncn1 | 18.3
13 | CC(C)c1nn(C)c(N(C)C)c1CNCCC(=O)NC1CCCC1 | 35.8
14 | COc1cccc(N2C(=O)CC3(CCCNC3)C2=O)c1 (stereo unspecified) | -33.1
15 | Clc1cccc(N[C@H]2CCCN[C@H]2Cc2ccccc2)c1 | 91.6
16 | Cc1ccc(CN2CCC3(CCN(S(=O)(=O)c4ccccc4)C3)C2)o1 (stereo unspecified) | 56.8
17 | CN(CCS(C)(=O)=O)C1CCCN(Cc2noc(C3CC3)n2)C1 (stereo unspecified) | 47.3
18 | O=C(NCc1nncn1C1CC1)c1ccccc1Oc1cccnc1 | -18.3
19 | Cc1cc(CSCc2csc(CS(C)(=O)=O)n2)no1 | 19.4
20 | CC(=O)N1CCN(CCNS(=O)(=O)c2c(F)cccc2F)CC1 | 31.6
21 | COCCNC(=O)[C@@H]1CC[C@@H]2[C@@H](CCN2c2ncc(F)cn2)O1 | 0.734
22 | CC1(C)CC(CC(=O)N2CC(C)(C)[C@@](C)(O)C2)CC(C)(C)N1 | 70.2

Row | SMILES | INHIBITION [%]
23 | O=C(CCCc1ccccc1)N1CCC(Nc2cccnn2)CC1 | -6.44
24 | Cc1cc(C)nc(NC2CCC(=O)N(C)C2)n1 (stereo unspecified) | 11.5
25 | COCC(=O)NCC[C@H]1CC(C)(C)Oc2ccccc21 | 57.5
26 | O=C([C@H]1C[C@@H]2[C@@H](C1)OCCN2CC1CC1)N1CCCC1 | 5.36
27 | CC(C)N(C)Cc1n[nH]c2c1CCN(C(=O)c1ccc[nH]1)C2 | 2.79
28 | O=C(c1ccnnc1)N1CCC2(CC1)CC(N1CCOCC1)C2 | 27.4
29 | CN(CCNC(=O)Nc1nccs1)Cc1ccc(F)cc1 | 2.7
30 | CC(NC(=O)c1cc(=O)n(C)c(=O)n1C)c1ccccc1-n1cccn1 (stereo unspecified) | 0.426
31 | Cc1ccccc1C1CN(c2cnn(C)c(=O)c2Cl)CCO1 (stereo unspecified) | -3.35
32 | CN(C)S(=O)(=O)N1CCCC(c2cccc(Cc3ccccc3)n2)C1 (stereo unspecified) | 84
33 | O=C(NCc1cnn2ccccc12)NC1CCCC1 | -16.4
34 | CC(NC(=O)NCCCN(C)S(C)(=O)=O)c1ccc(C#N)cc1 (stereo unspecified) | 44.1
35 | CC1CCN(c2nccn3c(=O)[nH]nc23)CC1 | 16.8
36 | COc1ccc(N(C(=O)Cc2ccc(C)nc2)C(C)C)cc1F | -75
37 | Cc1cc(NC(=O)C(C)Cn2cc(Br)cn2)no1 (stereo unspecified) | 67.1
38 | Cc1cnn(CC2CCCCN2C(=O)Cc2c(C)nn(C)c2C)c1 (stereo unspecified) | 7.08
39 | CC(C)c1ccc(OCCC(=O)N2CCCC(C(N)=O)C2)cc1 (stereo unspecified) | 4.18
40 | Cc1csc(C(=O)NCCN2CCC(c3cccs3)CC2)c1 | 68.2
41 | Cc1n[nH]c(C)c1-c1cc(-c2cc[nH]c2)nc(N)c1C#N | 28
42 | CC(NC(=O)CN(C)S(C)(=O)=O)c1nnc2n1CCCCC2 (stereo unspecified) | 38.6
43 | Cc1n[nH]c(C)c1NC(=O)CCc1cccc(C2CCCN(C)C2)n1 (stereo unspecified) | 29.3
44 | COCc1cncc2c1CCN(Cc1cnn(C)c1)C2 | -26.2

Row | SMILES | INHIBITION [%]
45 | CCN1CCC(CNC(=O)c2cc(Cl)c[nH]2)CC1 | 7.39
46 | N#Cc1cccc(S(=O)(=O)NC(=O)C2CC(c3ccccc3)=NO2)c1 (stereo unspecified) | 33.4
47 | CC(C)Oc1ncccc1CNC(=O)c1cc(C2CC2)on1 | 11.9
48 | CCOC(=O)[C@H]1[C@@H](O)C(=O)N(C)C12CCN(C(=O)OCC)CC2 | 20
49 | Cc1nc(N(C)C)cc(C2(C)CCCNC2)n1 (stereo unspecified) | 8.42
50 | Cc1cc(CC(C)NC(=O)c2n[nH]c3c2CCC3)n[nH]1 (stereo unspecified) | -56.2
51 | CC1=N[C@@]2(CC[C@@H]3CN(C(=O)NCCc4ccccc4)C[C@@H]32)C(=O)N1 | 13.6
52 | COCCN1CCC2(CC1)CN(C(=O)Cc1cccnc1)CCO2 | 14.9
53 | CS(=O)(=O)NCc1cccc(COC2CCCCC2)c1 | 9.63
54 | Cc1ccc(CN(CCCn2ccnc2)Cc2cc(F)ccc2F)s1 | 88.1
55 | CNC(=O)c1cccnc1NCc1ccc(-n2cccn2)cc1 | 26.4
56 | O=C(Nc1ccc(CCN2CCOCC2)cc1)C1CCC1 | 26.25
57 | CCCNc1ncc(CN2CCC3(CCNC(=O)CC3)CC2)cn1 | -41.8
58 | Cn1nnc2c1CCN(Cc1ccncc1)C2COCc1ccccc1 (stereo unspecified) | 17.2
59 | CCc1ccc(CN2CCN(c3cccc(OC)c3)C(=O)C2)nc1 | -8.99
60 | Cc1nccc([C@H]2C[C@@H]3CCN(S(C)(=O)=O)C[C@H]3O2)n1 | 33.2
61 | Cn1c(=O)[nH]c2cc(C(=O)OCCCn3ccccc3=O)ccc21 | 60
62 | Cc1noc(C)c1CN1CCN(C(=O)C(C(C)C)n2cncn2)CC1 (stereo unspecified) | 7.44
63 | O=C(N[C@@H]1CN(Cc2c[nH]nc2-c2ccccc2)C[C@H]1O)c1cc[nH]n1 | -3.182
64 | Cc1cc(C)c(CNC(=O)NC2COc3ccccc3C2)c(=O)[nH]1 (stereo unspecified) | 10.6
65 | CCCNc1c(NC(=O)NCCOC)c(=O)oc2ccccc12 | -24.7
66 | O=C1NCCc2c1sc1ccc(C(=O)N3CC[C@H](CO)[C@H](O)C3)cc21 | 12.1
